About 4,000 (25%) of roughly 16,000 compounds were called active. Roughly 26% stayed inconclusive and do not appear here. The call rests on the fitted dose curve; in most records, active means well fitted curve in the direction sought with a large enough effect; inconclusive means small, poorly fitted or top-dose-only effect, or effect the other way; inactive means no such curve, though single readings can be large or run the other way. The list is a sample of the results.
On the % scale 0 is the no-effect control and ±100 the full control effect.

The assay deals with Cytochrome P450 2C9 (Homo sapiens) (UniProt P11712). The experiment in a line: Cytochrome panel assay with activity outcomes. The note with it: recombinant CYP, pro-luciferin dealkylation, luminescence, p450-cyp2c9; series mostly up to 57.1 µM.
Sequence of Cytochrome P450 2C9 (Homo sapiens) (P11712 whole entry, looked up): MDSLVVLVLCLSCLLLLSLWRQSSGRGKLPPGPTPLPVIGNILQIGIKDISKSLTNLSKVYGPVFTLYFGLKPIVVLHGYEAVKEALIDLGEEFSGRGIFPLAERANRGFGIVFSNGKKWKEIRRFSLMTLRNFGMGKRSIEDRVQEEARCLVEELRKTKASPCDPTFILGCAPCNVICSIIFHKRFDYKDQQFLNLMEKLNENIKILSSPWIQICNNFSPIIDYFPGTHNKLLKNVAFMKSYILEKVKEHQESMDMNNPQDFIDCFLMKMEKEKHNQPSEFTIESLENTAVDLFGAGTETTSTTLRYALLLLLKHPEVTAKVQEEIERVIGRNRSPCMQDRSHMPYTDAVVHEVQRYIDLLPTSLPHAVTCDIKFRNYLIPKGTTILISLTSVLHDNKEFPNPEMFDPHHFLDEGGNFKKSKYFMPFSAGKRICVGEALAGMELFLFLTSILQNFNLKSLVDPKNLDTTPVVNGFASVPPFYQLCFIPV
As to `NC(N)=Nc1ccc(Cl)cc1`, the AC50 entry was “inactive”. The same measure, in the same setting: under `CC1CN(C(=O)c2cc3c(s2)CCC3)CC(C)O1` (centres undefined) stands “inactive”; under `COc1ccc(-n2c(=O)c(-c3ccccc3)nc3cnc(N4CCNCC4)nc32)cc1`, “inactive”. Still for that read-out and setting: to `CCC/C=C(\CCC)C(NS(=O)(=O)c1cccc2cccnc12)c1ccc(C(=O)OC)cc1` (centres undefined) belongs 1.58 µM (active). Same read-out and setting: to `O=C(CSc1nc2ccccc2c(=O)n1CCCO)NCc1ccccc1` belongs 12.6 µM (active); to `C=CCC(C(=O)OC)(C(=O)OC)c1ccc([N+](=O)[O-])cn1`, “inactive”; to `COC(=O)Nc1nc2ccc(Sc3ccccc3)cc2[nH]1`, “inactive”. For the compound `OC[C@@H]1NC[C@@H](O)[C@@H](O)[C@H]1O`, the AC50 entry was “inactive”.

For the compound `Cn1c2c(c(=O)n(C)c1=O)C1(C(=O)Nc3ccccc31)C(C#N)=C(N)O2` (centres undefined), the AC50 entry is “inactive”. For the compound `COc1ncc2nc(-c3cccs3)c(=O)n(Cc3ccc(F)cc3)c2n1`, the AC50 entry is “inactive”. In the case of `COc1cccc(-c2cncnc2N(C)Cc2ccco2)c1`, the activity, negative = inhibition is -5.51% [at 2.29 µM] (inactive).

`CCNC(=O)NC1(C(=O)Nc2ccc3c(c2)OCCO3)CCCCC1`: the AC50 entry is “inactive”. The same measure, in the same setting: under `COC(=O)c1cc(NS(=O)(=O)c2ccc(N3CCCCC3)c([N+](=O)[O-])c2)cc(C(=O)OC)c1` stands 0.631 µM (active); under `COc1cc(OC)c(C(=O)CCCCN2CCC3(CC2)NC(=O)NC3=O)cc1NS(=O)(=O)c1ccc(C(F)(F)F)cc1`, “inactive”. As to `O=C(NCc1ccccc1)C(c1cccs1)N(Cc1cccs1)C(=O)c1cnccn1` (centres undefined), the AC50 is 15.8 µM (active). For `Cc1[nH]c2ccccc2c1CCNC(=O)c1ccc2c(c1[N+](=O)[O-])C(=O)c1ccccc1C2=O`, the AC50 result is “inactive”. On the same count and under the same terms, to `Cc1c(Br)c([N+](=O)[O-])nn1CC(=O)NCc1cccs1` belongs “inactive”; to `Cc1ccc2nc(-c3ccccc3)cc(C(=O)NCCCn3ccnc3)c2c1`, 0.1 µM (active). For the compound `CC[C@@]1(O)C(=O)OCc2c1cc1n(c2=O)Cc2cc3c(CN(C)C)c(O)ccc3nc2-1`, the activity, negative = inhibition was -1.39% [at 11.4 µM] (inactive). Turning to `COc1ccc(CC(=O)Nc2cccc(/C(C)=N/NC(=O)c3cccc([N+](=O)[O-])c3)c2)cc1`, the AC50 was 1.58 µM (active). As for `O=C(c1ccccc1)c1ccc2nc(-c3ccc(NC(=O)c4ccccc4Br)cc3)[nH]c2c1`, the concentration at half-maximal activity (AC50) is 2 µM (active). With `C#CCCCO/N=C1/C[C@@H](O)[C@@H](O)[C@@H]2[C@@H]3C(=O)N(C4CCCCC4)C(=O)[C@H]3CC[C@H]12`, the activity, negative = inhibition is 6.11% [at 11.4 µM] (inactive). Turning to `CCN(CC)CCOC(=O)c1ccc(N)cc1`, the AC50 entry is “inactive”. With `CCCCCC(=O)N1CCCC(c2nc(-c3ccc(OC)cc3)no2)C1` (centres undefined), the AC50 was 3.55 µM (active). Turning to `CC1=C(C(N)=O)C(c2cccs2)n2nc(-c3cccc(Cl)c3)nc2N1` (centres undefined), the AC50 is 12.6 µM (active). `CC(C)(C)C(=O)OCOC(=O)[C@@H]1N2C(=O)[C@@H](NC(=O)[C@H](N)c3ccccc3)[C@H]2SC1(C)C`: the AC50 entry is “inactive”. As for `COc1cnc(SCc2ccc(Cl)cc2)nc1Cl`, the AC50 is 22.4 µM (active). Turning to `CCc1nnc(NC(=O)c2c(C)nn(-c3ccccc3)c2Cl)s1`, the AC50 is 8.91 µM (active). For the compound `COc1ccc(-c2nc3c([nH]2)c(=O)n(C)c(=O)n3C)c(OC)c1`, the AC50 entry was “inactive”. Turning to `Cc1ccc(S(=O)(=O)c2cc(C#N)c(=O)[nH]c2N)cc1`, the half-maximal activity concentration (AC50) was 11.2 µM (active).

On to `Cc1noc(C)c1-c1cc(Nc2ccc(F)cc2)ncn1`, for which the activity, negative = inhibition was -1.17% [at 2.29 µM] (inactive). For the compound `O=c1c(-c2ccccc2)nc2cnc(N3CCNCC3)nc2n1C1CC1`, the AC50 was 0.158 µM (active). In the case of `O=S(=O)(O)c1cc(N=Nc2cccc3ccccc23)c(O)c2ncccc12`, the activity, negative = inhibition was -11.1% [at 11.4 µM] (inactive).

As for `CCOC(=O)N1CCN(C(=O)c2ccc(Cl)c(S(=O)(=O)N3CCOCC3)c2)CC1`, the AC50 result was “inactive”. Same read-out and setting: to `O=C(N/N=C\c1cn(-c2ccccc2)nc1-c1ccccc1)c1ccc2c(c1)OCO2` belongs 3.98 µM (active); to `COc1ncc2nc(-c3ccc(F)cc3)c(=O)n(C)c2n1`, “inactive”.

For the compound `COc1ccc(-c2cc(C(F)(F)F)nc(N3CCOCC3)n2)cc1OC`, the AC50 is 3.98 µM (active). With `Cc1cc(C(=O)N/N=C/c2cccc(OC(=O)c3ccco3)c2)n[nH]1`, the AC50 is 11.2 µM (active). Consider `C[C@H]1[C@H](C)OC(=O)C[C@H](O)C[C@H](O)C[C@H](O)CC[C@H](O)[C@H](O)CC(=O)C[C@H](O)[C@H](C(=O)O)[C@H](O)C[C@H](O[C@@H]2O[C@@H](C)[C@H](O)[C@@H](N)[C@@H]2O)C=CC=CC=CC=CCCC=CC=C[C@@](C)(O)[C@H]1O`, for which the activity, negative = inhibition was 14.1% [at 11.4 µM] (inactive). Turning to `Cc1nc(NS(=O)(=O)c2ccccc2C)c2c3c(sc2n1)CCC3`, the AC50 was 2.51 µM (active). In the case of `COC(=O)c1cc(OC)c(OC)cc1NC(=S)N1CCN(C)CC1`, the AC50 entry is “inactive”. As to `Cc1cc2c(c(=O)o1)[C@@H](O)[C@H]1O[C@@H]1C2=O`, the activity, negative = inhibition is -1.55% [at 11.4 µM] (inactive). For the compound `CN1CCN(c2ccnc(-c3ccc(N(C)C)cc3)n2)CC1`, the activity, negative = inhibition was 4.88% [at 2.29 µM] (inactive).

Consider `COc1ccc2nc(NC(=O)C3CCN(S(=O)(=O)c4cccc5nsnc45)CC3)sc2c1`, for which the AC50 result is “inactive”.

Consider `CN1CCC(=NNC(=O)CSCc2ccccc2)CC1`, for which the AC50 result was “inactive”. Regarding `COc1ccc(CN2C(=O)CN(C3CCCCCC3)C(=O)C2c2ccc(OC)c(OC)c2)cc1` (centres undefined), the AC50 was 11.2 µM (active). Take `Cc1cc(CNC(=O)[C@H]2C[C@@H]2[C@H](NP(=O)(c2ccccc2)c2ccccc2)c2ccccc2)nn1C`: the AC50 entry was “inactive”. On to `COc1ccccc1CN1CCC2(CCNCC2)CC1`, for which the AC50 entry is “inactive”. The same measure, in the same setting: to `Cc1cc(C(F)F)n2nc(C(=O)Nc3sc4c(c3C#N)CCC(C)C4)nc2n1` (centres undefined) belongs “inactive”; to `CS(=O)(=O)c1cnc2c(-c3ccc(F)cc3)cnn2c1N`, “inactive”; to `CCOc1cc(/C=N/O)cc(Cl)c1OC`, “inactive”. For `Cc1nc2ncnn2c(C)c1CCC(=O)NCc1ccco1`, the AC50 result is “inactive”. On to `NC(=O)NC(=O)[C@H]1CCCC[C@@H]1C(=O)O`, for which the activity, negative = inhibition is 7.71% [at 11.4 µM] (inactive).

For the compound `Cn1cc(-c2nc3cnc(Oc4ccccc4)nc3n(C)c2=O)c2ccccc21`, the AC50 entry was “inactive”. Turning to `CNc1csc(C)c(C)c1=O`, the AC50 result was “inactive”. Take `COc1ccc2[nH]cc(CCNc3ncnc4ccc(-c5ccccc5C#N)cc34)c2c1`: the AC50 is 0.316 µM (active). For `COc1ccc(-c2nnn(CC(=O)NCCc3c[nH]c4ccccc34)n2)cc1OC`, the AC50 is 4.47 µM (active).

In the case of `Cn1c(=O)c2c3c(sc2n2cnnc12)CCC3`, the AC50 result was “inactive”.

For `N#Cc1cccc(NC(=O)N2CCCC3(CCN(C(=O)c4csnn4)CC3)C2)c1`, the AC50 entry is “inactive”. The same measure, in the same setting: under `COc1ccc(NC(=O)N2CCCC3(CCN(C(=O)c4c(C)noc4C)CC3)C2)cc1` stands “inactive”; under `CSc1nc(Sc2cccc(Cl)c2)c2ccccc2n1`, 0.251 µM (active); under `O=C(O)c1nn(-c2ccccc2)nc1-c1nn(-c2ccccc2)nc1C(=O)O`, “inactive”. `CO[C@]1(NC(=O)[C@H](C(=O)O)c2ccc(O)cc2)C(=O)N2C(C(=O)O)=C(CSc3nnnn3C)CO[C@H]21`: the AC50 entry was “inactive”.

In the case of `CCCC(=O)n1nc(-c2cccnc2)nc1N`, the AC50 entry was “inactive”. As for `CO[C@H]1COC(=O)C/C=C\[C@H](C)COC(=O)[C@@H](OCc2ccccc2)/C=C\[C@@H]1C`, the activity, negative = inhibition is -4.97% [at 11.4 µM] (inactive). Take `c1ccc2c(c1)CCCc1cc(NCCN3CCOCC3)nnc1-2`: the AC50 result is “inactive”. As for `Cc1noc(C)c1COc1ccc(C(=O)NCC2CCCO2)cc1` (centres undefined), the AC50 result was “inactive”. The same measure, in the same setting: under `O=C(c1cccc(F)c1)N1CCC2(CCCN(Cc3cc(C(F)(F)F)cc(C(F)(F)F)c3)C2)CC1` stands “inactive”. Turning to `CN(C)Cc1ccc(C(C)(C)C)cc1-c1cc(C(C)(C)C)ccc1CN(C)C`, the activity, negative = inhibition is 4.33% [at 11.4 µM] (inactive). In the case of `Cc1ccc(S(=O)(=O)O[C@@H]2[C@H]([C@@H]3COC(C)(C)O3)O[C@H]3OC(C)(C)O[C@@H]32)cc1`, the activity, negative = inhibition is 4.54% [at 11.4 µM] (inactive). For the compound `c1csc(CNc2cc(-c3ccoc3)ncn2)c1`, the activity, negative = inhibition was -7.77% [at 2.29 µM] (inactive). For the compound `Cc1sc(NC(=O)C2C3CCC(O3)C2C(=O)O)c(C(=O)OC(C)C)c1-c1ccc(Cl)cc1` (centres undefined), the AC50 was 14.1 µM (active). The same measure, in the same setting: under `N#Cc1nc(COc2ccccc2Cl)oc1NCc1ccco1` stands 1.78 µM (active); under `O=C(O)CN1CCN(Cc2ccccc2Cl)C1=O`, “inactive”. For `CCOC(=O)C1=C(C)N=C2c3ccccc3C(=O)C2C1c1ccc(C)cc1` (centres undefined), the half-maximal activity concentration (AC50) is 0.891 µM (active). In the case of `O=S(=O)(NCc1cccnc1)c1ccc(Cl)nc1`, the AC50 result is “inactive”. In the case of `C[N@+]1(CCC(=O)c2ccccc2)CC[C@H]2CC[C@H](C2)C1`, the activity, negative = inhibition was 8.55% [at 11.4 µM] (inactive). Consider `Cc1ccc(NC(=O)c2cc(N3C(=O)C4CC=CCC4C3=O)ccc2N2CCOCC2)cc1Cl` (centres undefined), for which the AC50 is 11.2 µM (active).

As to `CSc1nsc(/C=C/Nc2ccc(Cl)cc2)c1C#N`, the AC50 is 2.24 µM (active).

On to `O=C(Nc1ccc2ccccc2c1)c1onc2c1CCCC2`, for which the AC50 result is “inactive”. Turning to `O=C(CN(C(=O)CSc1nc2ccccc2o1)c1cccc(F)c1)NC1CCCCC1`, the AC50 is 2.24 µM (active).

On to `NC[C@@H]1O[C@H](C23CC4CC(CC(C4)C2)C3)Cc2c1ccc(O)c2O`, for which the AC50 result is “inactive”.

As to `NC(=O)N1c2ccccc2C=Cc2ccccc21`, the activity, negative = inhibition was -13.6% [at 25.6 µM] (inactive). Regarding `CN1CCN(S(=O)(=O)c2ccc3[nH]cc(C(=O)O)c(=O)c3c2)CC1`, the AC50 entry was “inactive”.

In the case of `CCS(=O)(=O)N1CCC(C(=O)NCCN2CCN(Cc3ccccc3)CC2)CC1`, the AC50 entry is “inactive”. Same read-out and setting: to `CN1C(=O)CC[C@@H]1c1cccnc1` belongs “inactive”. As to `NC(=O)C[C@H](NC(=O)Cc1ccc(O)cc1O)C(=O)O`, the AC50 result is “inactive”. Consider `COc1ccc2[nH]cc(CCNc3ncnc4ccc(-c5cccc(C#N)c5)cc34)c2c1`, for which the AC50 was 0.0631 µM (active).

As for `[Cu].[O-]/N=C1/C(=[OH+])Nc2ccccc21.[O-]Nc1c(O)[nH]c2ccccc12`, the activity, negative = inhibition is -2.92% [at 11.4 µM] (inactive). On the same count and under the same terms, under `Cc1ccccc1-c1cc(Nc2ccccc2)ncn1` stands 20.2% [at 2.29 µM] (inactive). Consider `CC(=O)c1cccc(NC(=O)CCC2CCCC2)c1`, for which the AC50 was 14.1 µM (active). As to `O=C(CNC(=O)c1ccco1)OCc1c(F)cccc1Cl`, the AC50 entry is “inactive”. With `O=c1cc(CF)[nH]c(=S)[nH]1`, the activity, negative = inhibition was 8.7% [at 11.4 µM] (inactive). Take `COc1ccccc1-c1cc(Nc2ccc(F)cc2)ncn1`: the activity, negative = inhibition was -2.06% [at 2.29 µM] (inactive).
